In the supplement of paper PMC11732987, “Enantioselective OTUD7B fragment discovery through chemoproteomics screening and high-throughput optimisation” (Communications Chemistry, 2025):
Values without a mark were called inactive.

Assays:
Assay in all cases: log2 ratio of Biotin-Ahx-Ub-VS probe labelling (fragment/DMSO); higher = less target engagement (more negative = stronger competition), active = hit call of the paper (q ≤ 0.05, log2 ratio ≤ -1)
Conditions in all cases: compound concentration: 200 uM; treatment time: 3 h
[1] = biological target: USP9X (UniProt Q93008)
Procedure, shortened: (§1)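 In triplicate, 495 µg of HEK293T lysate per sample was incubated with fragment at 200 µM or vehicle for 3 h. Biotin-Ahx-Ub-VS was then added to 0.5 µM final for 1 h, and labelled DUBs were captured with NeutrAvidin, digested with LysC and trypsin, and measured by diaPASEF LC-MS/MS. Data are average log2 fragment/vehicle ratios by unpaired t-test from global-median-normalised Spectronaut label-free quantities, restricted to proteins with ≥2 unique peptides.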

[2] = biological target: UniProt O00487
Sequence of UniProt O00487 (O00487 whole entry): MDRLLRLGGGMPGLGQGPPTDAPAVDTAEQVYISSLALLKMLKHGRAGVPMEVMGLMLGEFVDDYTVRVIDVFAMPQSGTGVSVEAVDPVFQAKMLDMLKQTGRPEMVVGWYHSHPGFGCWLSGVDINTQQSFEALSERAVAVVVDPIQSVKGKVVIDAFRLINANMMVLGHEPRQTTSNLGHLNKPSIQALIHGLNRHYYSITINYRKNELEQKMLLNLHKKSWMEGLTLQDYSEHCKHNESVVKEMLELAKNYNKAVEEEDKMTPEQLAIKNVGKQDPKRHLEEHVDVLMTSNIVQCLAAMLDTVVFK
Procedure, shortened: as §1

[3] = biological target: UniProt O00507
Sequence of UniProt O00507 (O00507 whole entry): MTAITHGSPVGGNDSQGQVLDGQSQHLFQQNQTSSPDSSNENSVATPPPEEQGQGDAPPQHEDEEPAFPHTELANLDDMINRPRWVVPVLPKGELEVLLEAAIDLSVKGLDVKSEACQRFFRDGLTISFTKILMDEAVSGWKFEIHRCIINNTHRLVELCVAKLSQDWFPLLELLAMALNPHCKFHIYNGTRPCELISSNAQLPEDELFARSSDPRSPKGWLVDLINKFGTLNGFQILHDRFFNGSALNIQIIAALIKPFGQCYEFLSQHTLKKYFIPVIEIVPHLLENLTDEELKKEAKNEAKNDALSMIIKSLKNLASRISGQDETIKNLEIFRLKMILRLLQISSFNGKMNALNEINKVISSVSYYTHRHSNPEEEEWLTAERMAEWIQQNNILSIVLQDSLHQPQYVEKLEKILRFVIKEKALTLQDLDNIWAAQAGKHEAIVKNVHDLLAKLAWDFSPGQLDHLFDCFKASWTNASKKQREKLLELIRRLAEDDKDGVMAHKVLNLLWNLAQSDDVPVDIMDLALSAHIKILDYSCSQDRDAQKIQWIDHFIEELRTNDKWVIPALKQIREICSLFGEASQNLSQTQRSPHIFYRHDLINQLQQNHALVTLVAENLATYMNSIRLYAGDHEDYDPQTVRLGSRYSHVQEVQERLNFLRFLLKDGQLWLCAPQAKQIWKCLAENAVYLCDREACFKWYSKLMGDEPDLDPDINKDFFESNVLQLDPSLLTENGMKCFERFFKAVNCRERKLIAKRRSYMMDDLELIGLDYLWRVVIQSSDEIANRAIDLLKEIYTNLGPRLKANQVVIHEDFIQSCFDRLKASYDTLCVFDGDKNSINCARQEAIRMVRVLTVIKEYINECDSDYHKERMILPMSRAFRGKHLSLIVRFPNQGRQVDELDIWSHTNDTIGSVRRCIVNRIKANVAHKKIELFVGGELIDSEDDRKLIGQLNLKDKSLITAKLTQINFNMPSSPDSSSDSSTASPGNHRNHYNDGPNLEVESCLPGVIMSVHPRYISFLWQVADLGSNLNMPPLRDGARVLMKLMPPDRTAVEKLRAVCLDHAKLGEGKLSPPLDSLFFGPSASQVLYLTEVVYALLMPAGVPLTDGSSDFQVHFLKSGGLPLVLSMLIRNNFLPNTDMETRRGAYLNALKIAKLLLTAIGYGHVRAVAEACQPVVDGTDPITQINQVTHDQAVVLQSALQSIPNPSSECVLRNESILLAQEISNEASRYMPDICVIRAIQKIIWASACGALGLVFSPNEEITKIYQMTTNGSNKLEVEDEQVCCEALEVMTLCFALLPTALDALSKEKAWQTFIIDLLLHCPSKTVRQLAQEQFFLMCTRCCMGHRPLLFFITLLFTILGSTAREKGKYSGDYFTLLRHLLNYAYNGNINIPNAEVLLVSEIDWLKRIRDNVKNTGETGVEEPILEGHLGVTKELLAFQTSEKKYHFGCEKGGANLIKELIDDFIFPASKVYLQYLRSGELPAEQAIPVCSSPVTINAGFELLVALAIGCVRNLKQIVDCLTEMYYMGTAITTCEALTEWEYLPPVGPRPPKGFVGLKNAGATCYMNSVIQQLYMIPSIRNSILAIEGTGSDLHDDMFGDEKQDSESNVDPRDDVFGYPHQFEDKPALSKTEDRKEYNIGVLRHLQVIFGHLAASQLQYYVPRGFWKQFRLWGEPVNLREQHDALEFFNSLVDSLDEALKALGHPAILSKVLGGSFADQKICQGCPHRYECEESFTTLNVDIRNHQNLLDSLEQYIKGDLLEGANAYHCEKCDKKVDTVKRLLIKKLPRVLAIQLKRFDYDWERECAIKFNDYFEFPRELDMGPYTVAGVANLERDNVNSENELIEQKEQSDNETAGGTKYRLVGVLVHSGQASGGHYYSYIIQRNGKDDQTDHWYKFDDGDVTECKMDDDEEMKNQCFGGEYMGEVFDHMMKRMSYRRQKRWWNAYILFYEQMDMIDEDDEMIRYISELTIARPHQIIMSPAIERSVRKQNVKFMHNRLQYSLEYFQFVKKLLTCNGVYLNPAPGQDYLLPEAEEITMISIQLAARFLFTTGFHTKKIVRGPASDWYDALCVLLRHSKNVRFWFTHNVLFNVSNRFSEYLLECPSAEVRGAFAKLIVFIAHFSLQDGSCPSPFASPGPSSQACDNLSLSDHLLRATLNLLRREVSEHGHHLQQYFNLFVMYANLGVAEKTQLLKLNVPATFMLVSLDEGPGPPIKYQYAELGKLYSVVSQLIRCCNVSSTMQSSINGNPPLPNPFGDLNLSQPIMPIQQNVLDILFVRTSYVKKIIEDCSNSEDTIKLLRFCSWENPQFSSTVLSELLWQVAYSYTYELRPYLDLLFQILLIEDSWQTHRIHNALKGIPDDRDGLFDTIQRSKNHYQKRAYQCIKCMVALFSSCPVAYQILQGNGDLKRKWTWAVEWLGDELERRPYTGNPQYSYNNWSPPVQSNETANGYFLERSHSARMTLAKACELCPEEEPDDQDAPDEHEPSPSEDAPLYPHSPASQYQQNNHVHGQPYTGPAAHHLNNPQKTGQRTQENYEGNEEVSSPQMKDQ
Procedure, shortened: as §1

[4] = biological target: UniProt P51784
Sequence of UniProt P51784 (P51784 whole entry): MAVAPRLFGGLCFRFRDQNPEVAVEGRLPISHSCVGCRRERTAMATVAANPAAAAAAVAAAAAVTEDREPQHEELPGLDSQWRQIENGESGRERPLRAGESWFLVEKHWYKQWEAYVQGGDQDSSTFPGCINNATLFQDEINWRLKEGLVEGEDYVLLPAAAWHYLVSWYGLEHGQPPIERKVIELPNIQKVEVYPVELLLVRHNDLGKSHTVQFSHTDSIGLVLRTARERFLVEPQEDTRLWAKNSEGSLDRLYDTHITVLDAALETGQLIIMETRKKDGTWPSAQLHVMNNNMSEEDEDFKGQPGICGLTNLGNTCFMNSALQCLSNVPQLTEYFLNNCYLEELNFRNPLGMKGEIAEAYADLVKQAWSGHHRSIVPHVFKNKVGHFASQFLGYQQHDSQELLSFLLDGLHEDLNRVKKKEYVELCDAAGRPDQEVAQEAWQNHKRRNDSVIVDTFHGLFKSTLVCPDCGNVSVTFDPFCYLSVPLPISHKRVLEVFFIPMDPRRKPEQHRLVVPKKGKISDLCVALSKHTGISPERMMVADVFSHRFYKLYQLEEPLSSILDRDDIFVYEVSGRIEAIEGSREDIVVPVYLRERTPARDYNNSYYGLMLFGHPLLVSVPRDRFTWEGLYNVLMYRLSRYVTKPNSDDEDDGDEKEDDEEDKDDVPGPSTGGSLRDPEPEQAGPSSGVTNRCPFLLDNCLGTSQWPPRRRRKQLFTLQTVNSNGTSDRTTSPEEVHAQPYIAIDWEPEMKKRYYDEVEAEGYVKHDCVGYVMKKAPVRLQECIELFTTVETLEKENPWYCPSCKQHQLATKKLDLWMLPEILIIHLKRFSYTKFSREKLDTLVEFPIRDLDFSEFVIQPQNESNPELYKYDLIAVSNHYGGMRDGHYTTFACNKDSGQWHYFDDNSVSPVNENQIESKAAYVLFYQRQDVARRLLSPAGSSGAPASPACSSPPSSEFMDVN
Procedure, shortened: as §1

[5] = biological target: T1, UniProt Q5T2D3
T1 sequence (whole entry): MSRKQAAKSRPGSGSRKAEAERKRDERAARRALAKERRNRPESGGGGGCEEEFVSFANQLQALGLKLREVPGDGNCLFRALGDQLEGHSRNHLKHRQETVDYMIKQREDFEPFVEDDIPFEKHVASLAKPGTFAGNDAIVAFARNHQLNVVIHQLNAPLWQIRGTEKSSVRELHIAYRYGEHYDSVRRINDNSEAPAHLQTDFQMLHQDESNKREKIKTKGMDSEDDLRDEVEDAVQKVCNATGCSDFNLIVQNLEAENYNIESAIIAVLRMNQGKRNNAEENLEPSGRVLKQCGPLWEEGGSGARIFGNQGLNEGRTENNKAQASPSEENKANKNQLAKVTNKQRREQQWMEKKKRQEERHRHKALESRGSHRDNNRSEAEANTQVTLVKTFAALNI
Procedure, shortened: as §1

[6] = biological target: T2, UniProt Q8TE49
T2 sequence (whole entry): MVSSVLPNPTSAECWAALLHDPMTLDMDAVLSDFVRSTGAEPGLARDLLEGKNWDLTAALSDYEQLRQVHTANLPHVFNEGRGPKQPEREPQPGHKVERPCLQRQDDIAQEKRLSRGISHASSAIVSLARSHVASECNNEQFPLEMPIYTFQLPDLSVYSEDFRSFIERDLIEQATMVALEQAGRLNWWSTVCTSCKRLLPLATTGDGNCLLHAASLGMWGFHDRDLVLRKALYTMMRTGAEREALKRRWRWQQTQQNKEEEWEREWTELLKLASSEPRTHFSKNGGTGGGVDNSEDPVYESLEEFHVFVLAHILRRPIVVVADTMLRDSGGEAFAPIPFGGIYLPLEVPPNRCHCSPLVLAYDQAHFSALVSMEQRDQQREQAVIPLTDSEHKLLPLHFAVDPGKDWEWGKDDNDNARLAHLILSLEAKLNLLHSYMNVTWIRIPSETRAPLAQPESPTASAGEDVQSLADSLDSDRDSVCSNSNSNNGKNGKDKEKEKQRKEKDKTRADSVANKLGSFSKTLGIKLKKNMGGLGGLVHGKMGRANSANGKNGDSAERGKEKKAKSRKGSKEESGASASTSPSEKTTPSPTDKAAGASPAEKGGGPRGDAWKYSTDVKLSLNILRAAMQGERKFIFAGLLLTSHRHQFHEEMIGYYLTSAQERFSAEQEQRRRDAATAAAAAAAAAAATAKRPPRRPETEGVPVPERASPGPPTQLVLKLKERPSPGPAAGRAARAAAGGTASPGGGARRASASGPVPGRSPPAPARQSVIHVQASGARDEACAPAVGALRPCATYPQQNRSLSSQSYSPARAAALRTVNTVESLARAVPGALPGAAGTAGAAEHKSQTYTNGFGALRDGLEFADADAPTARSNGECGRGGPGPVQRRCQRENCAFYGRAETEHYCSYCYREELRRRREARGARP
Procedure, shortened: as §1

[7] = biological target: T3, UniProt Q9P2H5
T3 sequence (whole entry): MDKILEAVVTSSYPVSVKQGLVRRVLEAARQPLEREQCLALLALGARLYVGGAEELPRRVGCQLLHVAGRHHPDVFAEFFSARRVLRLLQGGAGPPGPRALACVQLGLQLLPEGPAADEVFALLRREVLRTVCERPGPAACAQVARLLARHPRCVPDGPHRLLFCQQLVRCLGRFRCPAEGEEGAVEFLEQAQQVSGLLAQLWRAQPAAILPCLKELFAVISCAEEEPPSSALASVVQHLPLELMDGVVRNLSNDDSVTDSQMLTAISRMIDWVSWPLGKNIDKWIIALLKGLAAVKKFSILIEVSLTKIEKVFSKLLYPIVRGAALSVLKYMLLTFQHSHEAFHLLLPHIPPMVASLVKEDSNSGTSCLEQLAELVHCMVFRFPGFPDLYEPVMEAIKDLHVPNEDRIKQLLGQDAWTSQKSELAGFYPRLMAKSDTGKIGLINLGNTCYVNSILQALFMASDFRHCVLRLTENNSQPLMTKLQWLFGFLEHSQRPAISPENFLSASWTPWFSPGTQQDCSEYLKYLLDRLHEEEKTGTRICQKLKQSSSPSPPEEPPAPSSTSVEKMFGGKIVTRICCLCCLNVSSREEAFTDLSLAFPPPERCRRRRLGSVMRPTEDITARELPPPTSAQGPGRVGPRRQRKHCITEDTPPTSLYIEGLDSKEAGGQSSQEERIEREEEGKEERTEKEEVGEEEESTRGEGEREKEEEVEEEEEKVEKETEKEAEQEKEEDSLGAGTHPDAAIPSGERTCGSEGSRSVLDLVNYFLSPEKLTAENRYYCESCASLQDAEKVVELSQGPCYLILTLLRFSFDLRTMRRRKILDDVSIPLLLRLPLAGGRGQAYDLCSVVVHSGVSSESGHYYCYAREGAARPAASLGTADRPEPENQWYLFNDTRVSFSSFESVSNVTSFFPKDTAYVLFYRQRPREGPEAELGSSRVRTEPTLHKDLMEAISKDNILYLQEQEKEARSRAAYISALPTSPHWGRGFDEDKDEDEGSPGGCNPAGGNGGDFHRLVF
Procedure, shortened: as §1

[8] = biological target: T4, UniProt Q9UGI0
T4 sequence (whole entry): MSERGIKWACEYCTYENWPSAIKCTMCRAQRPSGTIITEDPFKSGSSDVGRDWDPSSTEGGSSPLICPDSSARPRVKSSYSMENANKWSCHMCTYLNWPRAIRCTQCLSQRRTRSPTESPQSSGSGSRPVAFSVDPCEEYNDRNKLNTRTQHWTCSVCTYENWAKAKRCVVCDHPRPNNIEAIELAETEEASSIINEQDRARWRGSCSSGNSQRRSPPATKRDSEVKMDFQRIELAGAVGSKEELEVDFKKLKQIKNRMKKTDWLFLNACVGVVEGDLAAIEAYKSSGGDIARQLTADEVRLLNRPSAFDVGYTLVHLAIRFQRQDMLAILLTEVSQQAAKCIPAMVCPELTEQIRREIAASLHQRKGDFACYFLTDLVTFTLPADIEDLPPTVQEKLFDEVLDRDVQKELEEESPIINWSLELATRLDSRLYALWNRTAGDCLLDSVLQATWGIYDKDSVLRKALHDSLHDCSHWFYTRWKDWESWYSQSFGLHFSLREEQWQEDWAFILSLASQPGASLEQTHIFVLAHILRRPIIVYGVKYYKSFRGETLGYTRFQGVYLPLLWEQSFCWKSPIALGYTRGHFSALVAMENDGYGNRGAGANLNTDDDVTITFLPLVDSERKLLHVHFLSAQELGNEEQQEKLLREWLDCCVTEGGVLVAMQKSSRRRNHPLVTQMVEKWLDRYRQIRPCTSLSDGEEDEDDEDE
Procedure, shortened: as §1

[9] = biological target: T5, YOD1 (UniProt Q5VVQ6)
T5 sequence (whole entry): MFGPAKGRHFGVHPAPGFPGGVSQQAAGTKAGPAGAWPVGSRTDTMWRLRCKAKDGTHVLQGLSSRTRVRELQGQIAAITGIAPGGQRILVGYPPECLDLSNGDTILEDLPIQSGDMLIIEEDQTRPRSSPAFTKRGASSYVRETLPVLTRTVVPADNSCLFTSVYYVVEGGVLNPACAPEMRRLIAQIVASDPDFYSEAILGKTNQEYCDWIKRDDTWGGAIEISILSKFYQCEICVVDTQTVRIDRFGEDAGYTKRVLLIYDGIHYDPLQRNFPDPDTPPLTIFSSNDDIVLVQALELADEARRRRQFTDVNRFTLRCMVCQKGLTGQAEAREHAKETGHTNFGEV
Procedure, shortened: as §1

CC(NC(=O)CCl)c1ccc2[nH]ncc2c1 (centres undefined)
log2 ratio of Biotin-Ahx-Ub-VS probe labelling [1]: -0.429 | log2 ratio of Biotin-Ahx-Ub-VS probe labelling [2]: -0.121 | log2 ratio of Biotin-Ahx-Ub-VS probe labelling [3]: -0.939 | log2 ratio of Biotin-Ahx-Ub-VS probe labelling [4]: -0.173 | log2 ratio of Biotin-Ahx-Ub-VS probe labelling [5]: -0.26 | log2 ratio of Biotin-Ahx-Ub-VS probe labelling [6]: -1.1 (active) | log2 ratio of Biotin-Ahx-Ub-VS probe labelling [7]: -0.0706 | log2 ratio of Biotin-Ahx-Ub-VS probe labelling [8]: -0.756 | log2 ratio of Biotin-Ahx-Ub-VS probe labelling [9]: -0.629
